IP6K1 inhibitor – Primary qHTS assay for small molecule inhibitors of Inositol hexaphosphate kinase 1 (IP6K1) | Inositol hexakisphosphate kinase 1 (Homo sapiens), Q92551 | IP6K1 kinase, ADP-Glo luminescence, 2 h; active compounds read low | activity change, % (series mostly up to about 58 µM) | 0.81% of 140,000 active; in the data active = activity change below about -25%; also: % is scaled to controls: 0 for no effect and ±100 for the full control effect
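ADP-Glo luminescence measures ADP made by human IP6K1 during a 2 h RT reaction with ATP/IP6 (mix at 1.3 mM/130 uM); top library doses 57.5 and 19.1 uM final.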
NIH3T3 tox – Cytotoxic Profiling in NIH 3T3 Cell Line of Diverse Libraries Using Quantitative High-Throughput Screening; NIH 3T3 viability, CellTiter-Glo ATP luminescence, 48-72 h; 4.3% of 94,000 active; Potency, µM (titrated, usually from 96.7 µM), inactives show at the highest dose activity change, negative = cytotoxicity, actives largely listed as inhibitors; also: potency is read from the fitted curve at half-maximal effect; % is scaled to controls: 0 for no effect and ±100 for the full control effect; nearly all actives have a fitted effect of over 55% in size
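Cytotoxicity is measured as loss of cellular ATP: NIH 3T3 cells (400/well) are exposed to compound for 48 or 72 hr at 37 °C, then CellTiter-Glo luminescence is imaged after 10 min at room temperature.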
SNCA expr inhib – Primary qHTS assay for inhibitors of alpha-synuclein gene (SNCA) expression; 0.17% of 140,000 active; Potency, µM (titrated, usually from 57.2 µM), for inactives: at the top dose activity change, negative = inhibition, most hits filed as inhibitors; HEK-293 SNCA-luciferase knock-in, luminescence, 24 h;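 also: potency is read from the fitted curve at half-maximal effect; plate controls were DMSO cells for no effect and cell-free wells for full effect; nearly all actives have a fitted effect of over 45% in size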
HEK cytotox – Cytotoxic Profiling in HEK 293 Cell Line of Diverse Libraries Using Quantitative High-Throughput Screening; HEK 293 viability, ATP luminescence (CellTiter-Glo), 48-72 h; Potency, µM (top dose mostly 115 µM), for the others: top-dose activity change, negative = cytotoxicity, actives largely listed as inhibitors; 6.6% of 94,000 active; AID 1345083, 2018; also: potency is read from the fitted curve at half-maximal effect; % is scaled to controls: 0 for no effect and ±100 for the full control effect; nearly all actives have a fitted effect of over 60% in size
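Cells seeded first (HEK 293, 250 cells/well), then compound added by pintool. Incubation ran 48 or 72 hr at 37 degree Celsius. CellTiter-Glo was added and luminescence imaged after 10 min at room temperature.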
FLuc inh-1 – Firefly luciferase inhibition profiling of diverse chemical library using quantitative high-throughput screening; Luciferin 4-monooxygenase (Photinus pyralis), P08659; purified P. pyralis luciferase, luminescence, biochemical; Potency, µM (top dose mostly 115 µM), usual class: inhibitors; 2.5% of 76,000 active; also: potency is read from the fitted curve at half-maximal effect; % is scaled to controls: 0 for no effect and ±100 for the full control effect; nearly all actives have a fitted effect of over 65% in size
Target sequence (P08659 whole entry, looked up): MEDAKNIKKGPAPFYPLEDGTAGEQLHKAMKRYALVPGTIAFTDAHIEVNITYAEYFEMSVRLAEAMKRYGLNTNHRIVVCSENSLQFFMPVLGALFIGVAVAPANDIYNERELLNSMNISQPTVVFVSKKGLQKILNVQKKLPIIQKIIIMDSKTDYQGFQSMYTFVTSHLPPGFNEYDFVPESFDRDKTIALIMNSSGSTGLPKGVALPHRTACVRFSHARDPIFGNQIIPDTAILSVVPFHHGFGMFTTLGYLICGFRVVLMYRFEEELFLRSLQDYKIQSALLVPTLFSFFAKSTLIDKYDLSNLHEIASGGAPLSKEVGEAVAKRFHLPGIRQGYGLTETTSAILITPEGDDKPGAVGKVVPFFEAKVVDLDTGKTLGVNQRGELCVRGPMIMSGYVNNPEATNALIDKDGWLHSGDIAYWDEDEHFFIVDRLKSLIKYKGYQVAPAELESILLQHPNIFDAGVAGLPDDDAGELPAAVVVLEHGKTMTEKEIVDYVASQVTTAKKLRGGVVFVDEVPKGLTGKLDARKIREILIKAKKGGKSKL
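Luminescence read by CCD imaging after purified firefly luciferase (10nM final) was added to substrate buffer holding 10uM D-luciferin and 10uM ATP, pH 7.5, pre-dosed with compound.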
SNCA viab count – GF-AFC viability counterscreen for inhibitors of alpha-synuclein gene (SNCA) expression. AID 1671193, 2021. 0.12% of 150,000 active. Potency, µM (highest dose often 57.1 µM), inactives show at the highest dose activity change, negative = cytotoxicity, hits mostly cytotoxic. HEK-293-SNCA-luc viability, GF-AFC fluorescence, 24 h;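 also: potency is read from the fitted curve at half-maximal effect; 0% = DMSO-treated cells and -100% = medium-only wells without cells; nearly all actives have a fitted effect of over 30% in size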
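Cytotoxicity counterscreen: after 24 h compound treatment of genome-edited SNCA-luciferase HEK-293 cells, live-cell protease substrate GF-AFC read by fluorescence after 30 min; activity scaled between DMSO (0%) and medium-only (-100%), curves Hill-fitted.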
FLuc SDR no ATP – Firefly luciferase (FLuc-C-HiBiT) SDR gain of signal screen - without ATP. Purified FLuc-C-HiBiT, Nano-Glo HiBiT luminescence, no ATP. Potency, µM (highest dose often 32.7 µM), for the others: at the top dose activation (signal gain), actives largely listed as activators. 7.8% of 1,300 active. shares compounds with FLuc inh-1; also: potency is read from the fitted curve at half-maximal effect; nearly all actives have a fitted effect of over 55% in size
FLuc SDR ATP – Firefly luciferase (FLuc-C-HiBiT) SDR gain of signal screen - plus ATP; shares compounds with FLuc inh-1; purified FLuc-C-HiBiT + ATP, HiBiT complementation luminescence; Potency, µM (top dose mostly 32.7 µM), for the others: top-dose activation (gain of signal), hits mostly activators; 8.7% of 1,300 active;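 also: signal reports ligand binding via conformational change of the enzyme rather than luciferase catalysis; potency is read from the fitted curve at half-maximal effect; % of control where 0% means no effect; nearly all actives have a fitted effect of over 55% in size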
FLuc inh-2 – Firefly luciferase (FLuc-C-HiBiT) enzymatic inhibition screen - Functional assay | shares compounds with FLuc inh-1 | purified FLuc-C-HiBiT enzyme, luciferin luminescence | Potency, µM (titrated, usually from 32.7 µM), for the others: at the top dose activity change, negative = inhibition, most hits filed as inhibitors | 42% of 1,300 active | AID 1963320, 2024; also: potency is read from the fitted curve at half-maximal effect; % is scaled to controls: 0 for no effect and ±100 for the full control effect; nearly all actives have a fitted effect of over 70% in size
The depositor's hits bear a star; i = inactive; ? = inconclusive; nt = no result shown; [ ] = remark or other dose. A selection: hits, their analogues and other compounds. The true share with any hit is near 7.3%. Unless noted, calls follow the shape of the dose curve; as a rule, active = well fitted curve in the direction sought with a large enough effect; inconclusive = small, poorly fitted or top-dose-only effect, or another doubt; inactive = no such curve, though single readings can be large; an effect the other way counts as inactive or inconclusive.

SMILES	IP6K1 inhibitor	NIH3T3 tox	SNCA expr inhib	HEK cytotox	FLuc inh-1	SNCA viab count	FLuc SDR no ATP	FLuc SDR ATP	FLuc inh-2
CCC(=O)Nc1cnc(-c2ccc(C)cc2)nc1	-2	2%	38%	11%	3.2µM*	10%	?	?	8.8µM*
COc1cccc(Nc2ccnc(N3CCN(C(=O)C4CC4)CC3)n2)c1	12	?	65%	?	nt	7%	nt	nt	nt
CCc1ccc2oc(-c3ccc(NC(=O)c4ccc(OC)c(Br)c4)cc3)nc2c1	24	nt	91%	nt	nt	9%	12%	8%	-12%
COc1ccc(CC(=O)N2CCc3nc(C)nc(-c4ccc(OC)cc4)c3C2)cc1	-11	i	18%	4%	nt	-16%	nt	nt	nt
O=C(COc1ccccc1F)Nc1ccc(-c2nc3ccccc3s2)cc1	-14	nt	46%	nt	nt	0%	10%	7%	-5%
Cc1ccc(C2Cn3nnc(C(=O)N4CCC(C(=O)NCCN5CCCC5)CC4)c3CO2)cc1 (centres undefined)	6	i	107%	-7%	13µM*	9%	13%	?	?
CN(C)c1ccc(-c2nc3ccccn3c2Nc2ccc3c(c2)OCCO3)cc1	-13	nt	-2%	nt	nt	1%	19%	13%	11µM*
Clc1cccc(-n2ncc3c(N4CCCCC4)ncnc32)c1	37	nt	?	nt	nt	5%	6.2µM*	?	0.99µM*
CC1=C[C@@H](CNCc2cccnc2)[C@H](C(C)C)C[C@H]1Cc1nnc(-c2ccncc2)o1	10	?	-19%[87.6 µM]	?	i	-5%[87.6 µM]	nt	nt	nt
CSc1cccc(NC(=O)Cn2nc3n(c2=O)CCCCC3)c1	4	-11%	-6%	-15%	i	-2%	nt	nt	nt
O=C(COc1ccc(Cl)cc1)Nc1ccc(O)c(-c2nc3ccccc3s2)c1	4	nt	11%	nt	nt	12%	13%	9%	3%
CCOC(=O)N1CCc2c(sc(NCc3cccs3)c2C(=O)Nc2ccc(OC)cc2OC)C1	52	nt	?	nt	nt	-9%	6%	?	3.1µM*
Cc1ccc(-c2cc3c(=O)n(CCNC(=O)c4nccc5ccccc45)ccn3n2)c(C)c1	0	?	17%	45µM*	3.5µM*	6%	23%	16%	8.8µM*
CN(C)c1cccc(C(=O)NC2CCN(c3cc(-c4ccc(Cl)cc4)[nH]n3)CC2)c1	16	32µM*	177%	?	7.1µM*	-5%	12%	9.9µM*	6.2µM*
COCC(=O)N1CCCC1C(=O)N1CCC(N2Cc3ccccc3C2=O)CC1 (centres undefined)	-6	-11%	-9%	-17%	nt	-3%	nt	nt	nt
CN(C)S(=O)(=O)N1CCC2(CC1)CC1C(=O)NCCN1C2 (centres undefined)	3	-4%	-8%	i	i	3%	nt	nt	nt
Cc1cc(-c2cc3c(cn2)CN(Cc2cnc[nH]2)CCN3)ccn1	nt	nt	nt	nt	nt	nt	29%[49.3 µM]	19%[49.3 µM]	18µM*
CC(=O)N1CCNc2cc(Nc3cccc(N(C)C)c3)ncc2C1	-17	?	18%[87.6 µM]	?	2.8µM*	-7%[87.6 µM]	31%[49.3 µM]	?	16µM*
COc1ccc(-c2ccc(CN3CC(C)(NC(C)=O)C3)s2)cn1	nt	nt	nt	nt	nt	nt	17%[49.3 µM]	12%[49.3 µM]	?
O=C(O)c1cccc(-c2noc(-c3cccc(F)c3)n2)c1	nt	nt	nt	nt	nt	nt	?	0.007µM*	0.007µM*
CCc1noc(-c2nc(-c3ccccc3F)no2)n1	-20	-9%	43%	?	11µM*	2%	15%	16%	?
Fc1ccccc1Nc1nc(-c2ccccc2)no1	-13	?	-64%	?	0.4µM*	-18%	?	?	0.7µM*
COCCOCc1nc(C2CCN(S(=O)(=O)c3ccc(F)c(C)c3)C2)no1 (centres undefined)	-16	-27%	-16%	-29%	nt	-1%	nt	nt	nt
CCOC(=O)N1CCc2c(sc(NCc3ccc(OCC)cc3)c2C(=O)Nc2ccc(OC)cc2OC)C1	3	nt	?	nt	nt	2%	13%	?	3.9µM*
Cc1nn(-c2ccccc2)c2c1C(C)N(C1CCN(C(=O)C(C)C)C1)C2=O (centres undefined)	-5	?	nt	?	nt	nt	nt	nt	nt
SMILES	IP6K1 inhibitor	NIH3T3 tox	SNCA expr inhib	HEK cytotox	FLuc inh-1	SNCA viab count	FLuc SDR no ATP	FLuc SDR ATP	FLuc inh-2
CC1(COc2cccnc2)COc2ccc(C(=O)NC3CCC(O)CC3)cc2N1 (centres undefined)	-2	?	-25%[87.6 µM]	?	i	3%[87.6 µM]	nt	nt	nt
Cc1ccccc1-c1ccc(COc2ccc3c(cnn3CCC(=O)O)c2)cc1	-13	?	9%[87.6 µM]	?	?	0%[87.6 µM]	20%[49.3 µM]	13%[49.3 µM]	16µM*
CCN1c2cc(C(=O)Nc3ccc(Cl)c(Cl)c3)ccc2C(=O)N2CCCCC21 (centres undefined)	-22	?	-8%	?	i	27%[12.5 µM]	nt	nt	nt
CC(C)NC(=O)NC[C@H]1O[C@H](Cc2cc(-c3ccc(F)cc3)on2)CC[C@@H]1O	1	-15%[174 µM]	156%[87.6 µM]	?	i	-9%[87.6 µM]	nt	nt	nt
COc1ccccc1OC(C)C(=O)Nc1ccc(-c2nc3ccccc3s2)cc1 (centres undefined)	31	nt	84%	nt	nt	5%	15%	13%	-10%
O=c1c2c(CO)c(-c3ccc(F)cc3)nn2ccn1Cc1ccc(Br)cc1	3	-27%	1%	?	i	-10%	nt	nt	nt
Cc1cc(Cl)ccc1-n1ncc2c(N3CCCCC3)ncnc21	nt	nt	nt	nt	nt	nt	31%	?	4.4µM*

Bioassay records from PubChem.
